Measured values from PubChem BioAssay AID1950 (The Scripps Research Institute Molecular Screening Center, 2009).
Among all 300,000 compounds or so, about 1,000 (0.33%) were called active. This is one part of a sample in which actives are shown more often than they occur. Cut-off read from the data, not from the text of the source: active = inhibition above about 28%; inactive = the rest.

What follows are compounds tested on EBNA-1 (Epstein-Barr virus nuclear antigen 1), Human herpesvirus 4 (assay: blockers of EBV EBNA-1 binding to DNA – biochemical, fluorescence polarization, primary screen (AID 1950)). Settings: EBNA-1 DNA binding, at 14.8 µM, hits give high values.

inhibition, active:
O=C(Nc1ccc2ccccc2c1)Nc1ccc2snnc2c1 103%, COC(=O)C1=CN(Cc2ccc(OC)cc2)C=C(C(=O)OC)C1c1ccc(O)c(OC)c1 28.7%, CCc1nccn1S(=O)(=O)c1cccc([N+](=O)[O-])c1 31.4%, CCOc1ccc(NC(=O)c2ccc(NC(=O)COC(=O)c3ccc(NC(=O)CC#N)cc3)cc2)cc1 31.4%, N#Cc1ccc(N2Cc3ccccc3/C2=N/C(=O)Nc2ccc(Cl)cc2)cc1 73.5%, COc1ccc(CNc2nc3c(c(=O)[nH]c(=O)n3C)n2Cc2ccccc2)cc1 28.1%, CC(=O)c1c(C)[nH]c(C(=O)OCC(=O)Nc2sc3c(c2C#N)CCCC3)c1C 42.2%, COc1ccc(CCNC(=S)N2CCN(S(=O)(=O)c3ccc(F)cc3)CC2)cc1 34.3%, Cc1cccc(N(CC(=O)Nc2ccc(-c3nc4ccc(C)cc4s3)cc2)S(C)(=O)=O)c1 46.6%

inhibition, inactive:
C/C(=N\OCC(=O)O)c1ccc(Cl)cc1 8.77%, COC(=O)c1ccc(CSc2nc3ccccc3c(=O)n2-c2cccc(OC)c2)o1 -0.73%, CC(C)Nc1nc(N(c2ccccc2)c2ccccc2)nc(-n2ccnc2)n1 1.21%, COc1cccc(CNS(=O)(=O)c2csc(C(N)=O)c2)c1 -4.82%, CCOc1ccc(C(C(=O)NCCOC)N(CCOC)C(=O)CCC(=O)Nc2ccccn2)cc1 (configuration not stated) -5.61%, O=C(Cn1c(NCCO)nc2ccccc21)c1ccc(Cl)cc1Cl -13.3%, CCCCNC(=O)C1(O)c2ccccc2NC(=O)N1c1ccc(Cl)cc1 (configuration not stated) -19.8%, COc1cccc(N2CC(C(=O)Nc3c(C)cccc3C)CC2=O)c1 (configuration not stated) -0.66%, COc1ccc(C(C[N+](=O)[O-])n2nc(C)cc2C)cc1 (configuration not stated) 11%, Cc1ccc2c(C)c(C(=O)N(C)Cc3ccncn3)oc2c1C 3.76%, C=CCN(C(=O)Nc1ccc2oc(C)nc2c1)c1ccccc1 14.4%, CC(C)NC(=O)NC(=O)COC(=O)c1ccc(NC(=O)CC#N)cc1 8.39%, COc1ccc(CCNC(=O)C2CCCN(S(=O)(=O)c3ccc(OC)cc3)C2)cc1 (configuration not stated) 5.18%, CCOC(=O)Cc1csc(NC(=O)COc2ccc3c(C)cc(=O)oc3c2)n1 -2.07%, CN1CCC(=NNC(=O)CN(c2cccc(Cl)c2)S(C)(=O)=O)CC1 -1.28%, CC(=O)NNC(=O)c1csc(Cc2c(Cl)sc3ccc(Cl)cc23)n1 -5.11%, C=CCNC(=S)/N=c1/ccccn1Cc1ccccc1 3.92%, CC(=O)n1cc([C@@H]2C=C(C(=O)N3CCN(Cc4ccc5c(c4)OCO5)CC3)O[C@H](OCc3ccc(CO)cc3)C2)c2ccccc21 -9.33%, Cc1nc2ccc(S(=O)(=O)N(C)CC(=O)NC(C)c3ccccc3)cc2s1 (configuration not stated) -7.08%, CC(C)C[C@H]1CN=C(Nc2ccccc2)N1CC1CCCCC1 0.22%, CC(=O)c1cc2c(cc1NC(=O)Cn1nc(-c3ccc(F)cc3)ccc1=O)OCO2 -3.93%, COc1cccc(N(CC(=O)Nc2cccc(F)c2)S(C)(=O)=O)c1 -2.72%, COc1ccc(/C=C2\SC(=S)N(CCCC(=O)NC3CCCC3)C2=O)cc1OC -4.95%, CCC1CCCCN1C(=O)CSc1nc2c(c(=O)n1C)SC(C)C2 (configuration not stated) -3.4%, CCCn1c(N)c(C(=O)CSc2nc3ccccc3c(=O)n2-c2ccc(OC)cc2)c(=O)[nH]c1=O 5.25%, COc1cc(NS(=O)(=O)c2ccc(N=Cc3c(C)[nH]n(-c4ccccc4)c3=O)cc2)nc(OC)n1 14.1%, O=C(NC1CCCC1)C(c1ccccn1)N(C(=O)c1csnn1)C1CCCC1 (configuration not stated) 2.45%, N=c1n(Cc2ccc(Cl)cc2)c2ccccc2n1CC(O)c1ccco1 (configuration not stated) -2.62%, Cc1ccn2c(=O)nc(SCC(=O)NCc3ccc(F)cc3)nc2c1 -14.5%, Cc1ccccc1NC(=O)C(C)OC(=O)CCC(=O)N(CC(C)C)c1c(N)n(CC(C)C)c(=O)[nH]c1=O (configuration not stated) -7.69%, COc1cccc(CNn2cn[nH]c2=S)c1OCc1ccccc1 7.14%, Cc1ccc(O)c(-c2cc(C(=O)Nc3c(C)n(C)n(-c4ccccc4)c3=O)[nH]n2)c1 8.89%, CCNS(=O)(=O)c1ccc(CCC(=O)N2CCN(c3cc(Cl)ccc3C)CC2)cc1 -2.62%, Cc1ccc(CNC(=O)c2cccnc2Cl)cc1 -0.4%, COC(=O)C1=C(C)N(C(C)c2ccccc2)C(=O)/C1=C\c1ccco1 (configuration not stated) 9.16%, COc1ccc([N+](=O)[O-])cc1NCC(=O)c1ccc(C)cc1 5.63%, Cc1cc(=O)oc2cc(OCC(=O)Nc3nnc(C4CC4)s3)ccc12 7.9%, O=C(OCC1OC(Oc2ccc(O)cc2)C(O)C(O)C1O)c1ccccc1 (configuration not stated) -9.05%, O=C(Nc1ccccc1F)c1ccc(Cn2cc(Br)cn2)cc1 -6.22%, C/C(=N\NC(=S)NCc1ccccc1)c1ccc(Cl)cc1 -0.89%, CC1=NCCN1S(=O)(=O)c1cccc([N+](=O)[O-])c1 -6.19%, Cc1ccc(C(=O)NNC(=O)c2cccs2)cc1 -0.94%, CCc1ccccc1OCC(=O)Nc1ccc2c(c1)OCCO2 -5.94%, COc1cccc(N2CC(NS(=O)(=O)c3cccs3)CC2=O)c1 (configuration not stated) -3.98%, COc1ccc2c(c1)C(C)=CC(C)(C)N2C(=O)CNCc1ccc2c(c1)OCO2 3.99%, Cc1cccc(N2Cc3ccccc3C2=NC(=O)c2ccc(Cl)nc2)c1 17.6%, Cc1cc2oc(=O)cc(CN(C)Cc3ccc(OC(F)F)cc3)c2cc1Cl 2.59%, OC(COc1ccc(CN2CCSCC2)cc1)CN1CCCCC1 (configuration not stated) 3.92%
